Test [1] is described as follows: ATG_M_32_XSP2: Attagene TRANS-FACTORIAL Multi-Species (XSP2) HepG2 Assay for M19 Transcription Factor (Internal Marker) (AID 2283826). Summed up:
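HepG2 cells transiently transfected with GAL4-UAS reporter transcription units, dosed with compound for 24 h in presence of 3 nM 6-alpha-fluorotestosterone and 1.5 nM norgestrel; reporter mRNA quantified by RT-PCR, FAM labelling, HpaI digestion and capillary electrophoresis.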

Test [2] has as its target Peroxisome proliferator-activated receptor gamma (Homo sapiens) (UniProt P37231). Nature of the test: ATG_hPPARg_XSP2: Attagene TRANS-FACTORIAL Multi-Species (XSP2) HepG2 Assay for human Peroxisome Proliferator-activated Receptor gamma (PPARg) (AID 2283829).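 Also: actives raise reporter mRNA above DMSO so AC50 reflects PPARg activation.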 Summed up: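 HepG2 cells transiently transfected with multiplexed GAL4-UAS reporter units for chimeric NR-Gal4 receptors, dosed 24 h. Reporter mRNA quantified by RT-PCR, 6-FAM labeling, HpaI digestion and capillary electrophoresis; gain-of-signal fitted against DMSO baseline.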

The target of test [3] is mouse Peroxisome Proliferator-activated Receptor gamma (PPARg), Pparg (gene 19016) (UniProt P37238). As to the kind of experiment: ATG_mPPARg_XSP2: Attagene TRANS-FACTORIAL Multi-Species (XSP2) HepG2 Assay for mouse Peroxisome Proliferator-activated Receptor gamma (PPARg) (AID 2283830).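 Also: hits are gains in reporter mRNA above DMSO so AC50 marks activation.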 The method, boiled down: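 Multiplexed TRANS reporter readout: after 24 h chemical exposure of transfected HepG2 cells (with 3 nM 6-alpha-fluorotestosterone, 1.5 nM norgestrel present), RNA reverse-transcribed, amplified, 6-FAM-labelled and resolved by capillary electrophoresis; mouse PPARg-Gal4 induction scored against DMSO.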
mouse Peroxisome Proliferator-activated Receptor gamma (PPARg), Pparg (gene 19016), sequence (P37238 whole entry, looked up, the tested form may be a part): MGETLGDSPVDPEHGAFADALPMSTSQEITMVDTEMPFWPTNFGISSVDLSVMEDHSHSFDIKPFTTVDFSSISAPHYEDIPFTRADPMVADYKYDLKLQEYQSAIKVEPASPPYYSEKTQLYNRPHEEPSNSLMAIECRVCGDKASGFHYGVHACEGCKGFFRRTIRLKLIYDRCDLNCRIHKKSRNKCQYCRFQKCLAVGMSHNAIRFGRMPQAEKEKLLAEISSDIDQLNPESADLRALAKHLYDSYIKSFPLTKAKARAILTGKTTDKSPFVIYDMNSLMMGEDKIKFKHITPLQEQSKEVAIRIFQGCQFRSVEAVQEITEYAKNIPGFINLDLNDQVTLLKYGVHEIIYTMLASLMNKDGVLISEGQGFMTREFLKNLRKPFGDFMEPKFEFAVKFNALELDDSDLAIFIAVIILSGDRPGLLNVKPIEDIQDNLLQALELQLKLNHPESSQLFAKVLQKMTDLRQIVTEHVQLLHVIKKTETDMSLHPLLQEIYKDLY

The target of test [4] is Nuclear receptor subfamily 1 group I member 2 (Mus musculus) (UniProt O54915). As to the kind of experiment: ATG_mPXR_XSP2: Attagene TRANS-FACTORIAL Multi-Species (XSP1) HepG2 Assay for mouse Pregnane X Receptor (PXR) (AID 2283831). Summed up: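 HepG2 cells transiently transfected with GAL4-UAS reporter units expressing chimeric NR-GAL4 proteins; reporter mRNA measured 24 h after dosing by RT-PCR with 6-FAM labelling and capillary electrophoresis, gain of signal relative to DMSO.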
Nuclear receptor subfamily 1 group I member 2 (Mus musculus), sequence (O54915 whole entry, looked up, the tested form may be a part): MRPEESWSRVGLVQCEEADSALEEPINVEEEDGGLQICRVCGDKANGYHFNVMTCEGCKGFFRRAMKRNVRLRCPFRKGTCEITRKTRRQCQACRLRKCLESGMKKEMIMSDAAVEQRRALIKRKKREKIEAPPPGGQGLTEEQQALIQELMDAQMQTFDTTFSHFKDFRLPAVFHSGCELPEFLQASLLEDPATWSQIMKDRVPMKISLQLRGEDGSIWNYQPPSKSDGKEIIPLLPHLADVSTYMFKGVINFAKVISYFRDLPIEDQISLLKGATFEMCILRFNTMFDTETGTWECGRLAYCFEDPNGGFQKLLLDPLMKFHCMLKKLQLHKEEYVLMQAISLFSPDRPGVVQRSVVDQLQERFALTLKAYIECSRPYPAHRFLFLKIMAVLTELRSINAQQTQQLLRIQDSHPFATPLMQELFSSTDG

Test [5] addresses zebrafish Thyroid Hormone Receptor alpha (TRa), thraa (gene 30670) (UniProt Q98867). As to the kind of experiment: ATG_zfTRa_XSP2: Attagene TRANS-FACTORIAL Multi-Species (XSP1) HepG2 Assay for zebrafish Thyroid Hormone Receptor alpha (TRa) (AID 2283832).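 Also: actives raise zebrafish TRa-Gal4 reporter transcript above DMSO baseline.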 Summed up:
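Readout is reporter mRNA induction, quantified by RT-PCR and capillary electrophoresis with fluorescent labelling, after 24 h compound exposure of transiently transfected HepG2 cells carrying NR-Gal4 chimera reporters. Activity fitted upward relative to DMSO.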

The test system of test [6] is zebrafish Peroxisome Proliferator-activated Receptor gamma (PPARg), gene 557037. Nature of the test: ATG_zfPPARg_XSP2: Attagene TRANS-FACTORIAL Multi-Species (XSP2) HepG2 Assay for zebrafish Peroxisome Proliferator-activated Receptor gamma (PPARg) (AID 2283833).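 Also: actives increase reporter signal over DMSO so AC50 reflects activation.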 The method, boiled down: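 HepG2 cells transiently transfected with GAL4-UAS reporter units expressing a zebrafish PPARg–GAL4 chimera; compound exposure 24 h. Reporter mRNA quantified by RT-PCR with fluorescent labelling and capillary electrophoresis; gain of signal fitted relative to DMSO baseline.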

For test [7], the system named is turtle Thyroid Hormone Receptor, alpha (TRa), gene 101949057. As to the kind of experiment: ATG_trTRa_XSP2: Attagene TRANS-FACTORIAL Multi-Species (XSP1) HepG2 Assay for turtle Thyroid Hormone Receptor, alpha (TRa) (AID 2283834).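 Also: hits raise reporter mRNA over the DMSO baseline so AC50 marks activators.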 Summed up:
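HepG2 cells transiently transfected with multiplexed GAL4-UAS reporter units expressing chimeric NR-Gal4 proteins were dosed for 24 hours. Reporter mRNA was quantified by RT-PCR with 6-FAM labelling and capillary electrophoresis, gain of signal scored against DMSO.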

Test [8] in a line: ATG_M_61_XSP2: Attagene TRANS-FACTORIAL Multi-Species (XSP2) HepG2 Assay for M61 Transcription Factor (Internal Marker) (AID 2283835; active = hit-call score of the fitted dose curve at least 0.9, where 1 is the maximum; inactive = score below 0.9;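 also: active means a rise in signal above the DMSO baseline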). Summed up: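 Internal background marker, read as RT-PCR/capillary-electrophoresis reporter mRNA 24 h post-dose in transiently transfected HepG2 cells. Androgen receptor stimulated with 3 nM 6-alpha-fluorotestosterone plus 1.5 nM norgestrel; gain of signal versus DMSO analysed.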

The target of test [9] is zebrafish Thyroid Hormone Receptor beta (TRb), thrb (gene 30607) (UniProt Q9PVE4). As to the kind of experiment: ATG_zfTRb_XSP2: Attagene TRANS-FACTORIAL Multi-Species (XSP1) HepG2 Assay for zebrafish Thyroid Hormone Receptor beta (TRb) (AID 2283836). Summed up: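 Reporter transcripts were measured by RT-PCR with fluorescent primer extension and capillary electrophoresis, 24 h after chemical dosing of transiently transfected HepG2 cells. Activity was scored as upward signal versus DMSO baseline.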
zebrafish Thyroid Hormone Receptor beta (TRb), thrb (gene 30607), sequence (Q9PVE4 whole entry, looked up): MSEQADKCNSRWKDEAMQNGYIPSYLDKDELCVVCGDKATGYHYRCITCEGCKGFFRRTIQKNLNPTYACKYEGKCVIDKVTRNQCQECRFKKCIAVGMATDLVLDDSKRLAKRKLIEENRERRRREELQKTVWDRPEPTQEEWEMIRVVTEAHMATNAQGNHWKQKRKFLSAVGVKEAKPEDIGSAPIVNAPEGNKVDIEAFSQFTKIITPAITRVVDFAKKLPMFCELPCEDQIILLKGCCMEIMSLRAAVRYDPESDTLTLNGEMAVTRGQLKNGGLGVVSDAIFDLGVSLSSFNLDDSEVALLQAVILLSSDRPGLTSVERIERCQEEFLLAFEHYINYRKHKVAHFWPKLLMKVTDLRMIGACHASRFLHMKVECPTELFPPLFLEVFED

Test [10] in a line: ATG_XTT_Cytotoxicity_XSP2: Cytotoxicity Assessment in the Attagene TRANS-FACTORIAL Multi-Species (XSP2) HepG2 Assay (AID 2283837). The method, boiled down:
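XTT-based cell number read-out in human HepG2 liver cells carrying transfected reporter units, measured 24 h after chemical dosing. Activity is signal loss versus DMSO baseline.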

The target of test [11] is human Thyroid hormone Receptor alpha (TRa), THRA (gene 7067) (UniProt P10827). Nature of the test: ATG_hTRa_XSP2: Attagene TRANS-FACTORIAL Multi-Species (XSP2) HepG2 Assay for human Thyroid hormone Receptor alpha (TRa) (AID 2283838). Summed up:
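Gain-of-signal in reporter mRNA, relative to DMSO, after 24 h dosing of transfected HepG2; quantitation by RT-PCR fragment analysis on capillary electrophoresis.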

The target of test [12] is human Thyroid hormone Receptor beta (TRb), THRB (gene 7068) (UniProt P10828). Nature of the test: ATG_hTRb_XSP2: Attagene TRANS-FACTORIAL Multi-Species (XSP2) HepG2 Assay for human Thyroid hormone Receptor beta (TRb) (AID 2283840).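 Also: actives raise reporter mRNA so potency reflects agonist-like gain of signal.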 Summed up: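 HepG2 cells were transiently transfected with GAL4-UAS multiplexed reporter units expressing chimeric NR-Gal4 proteins, dosed 24 h; reporter mRNA was quantified by RT-PCR, fluorescent labeling, HpaI digestion and capillary electrophoresis, fitted for gain of signal versus DMSO.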
human Thyroid hormone Receptor beta (TRb), THRB (gene 7068), sequence (P10828 whole entry, looked up, the tested form may be a part): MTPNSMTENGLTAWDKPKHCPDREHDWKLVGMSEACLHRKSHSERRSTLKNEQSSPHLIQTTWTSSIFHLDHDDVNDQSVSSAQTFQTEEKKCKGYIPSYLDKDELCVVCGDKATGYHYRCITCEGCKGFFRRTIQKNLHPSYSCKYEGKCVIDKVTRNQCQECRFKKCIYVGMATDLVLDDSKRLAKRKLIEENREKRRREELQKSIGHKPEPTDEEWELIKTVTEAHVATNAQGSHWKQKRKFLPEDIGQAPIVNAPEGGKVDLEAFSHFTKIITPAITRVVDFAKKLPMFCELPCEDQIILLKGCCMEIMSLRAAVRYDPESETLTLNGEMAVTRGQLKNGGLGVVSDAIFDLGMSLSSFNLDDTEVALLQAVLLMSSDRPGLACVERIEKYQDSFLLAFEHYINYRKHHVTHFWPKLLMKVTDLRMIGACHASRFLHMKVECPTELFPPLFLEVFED

A short description of test [13]: CPHEA_Stoker_NIS_Cytotoxicity: Cytotoxicity Assessment for CPHEA's Radioactive Iodide Uptake (RAIU) Assay for Sodium/Iodide Symporter (NIS) Inhibition, Stoker and Laws Labs (AID 2283897).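 As to AC50: active means loss of ATP signal versus DMSO meaning cytotoxicity.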 Summed up: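 hNIS-HEK293T-EPA cells, human NIS expressed in HEK293T, treated 2 h with chemicals (0.001–100 uM, 0.5% final DMSO). ATP content read by CellTiter-Glo luminescence; loss of signal analysed relative to DMSO.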

Test [14] deals with Sodium/Iodide Symporter (NIS), SLC5A5 (gene 6528). Nature of the test: CPHEA_Stoker_NIS_Inhibition_RAIU: CPHEA's Radioactive Iodide Uptake (RAIU) Assay for Sodium/Iodide Symporter (NIS) Inhibition, Stoker and Laws Labs (AID 2283841). The method, boiled down: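 hNIS-HEK293T-EPA cells incubated 2 h at room temperature with compound (0.001–100 uM, 0.5% DMSO) and 329 pM final 125I in HBSS/10 mM HEPES, pH 7.4. Intracellular 125I counted; normalised to DMSO maximal uptake, triplicate, three biological replicates.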

Test [15] is described as follows: CEETOX_H295R_11DCORT_noMTC: CeeTox H295R High-throughput Steroidogenesis Assay for 11-Deoxycortisol (11DCORT), maximum tolerated concentration (MTC) filtered results only (AID 2283911; active = hit-call score of the fitted dose curve at least 0.9, where 1 is the maximum; inactive = score below 0.9). The note with it: actives raise or lower the signal. Summed up:
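HPLC-MS/MS read-out of 11-deoxycortisol after MTBE extraction of H295R medium. Cells: forskolin 10 uM pre-stimulation 48 h, chemical 48 h, 0.1% DMSO final. Bidirectional fit vs DMSO baseline; no MTC filtering.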

A short description of test [16]: CEETOX_H295R_OHPREG_noMTC: CeeTox H295R High-throughput Steroidogenesis Assay for OH-Pregnenolone (OHPREG), maximum tolerated concentration (MTC) filtered results only (AID 2283912; active = hit-call score of the fitted dose curve at least 0.9, where 1 is the maximum; inactive = score below 0.9). The note with it: actives raise or lower the signal. The method, boiled down:
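Medium 17alpha-hydroxypregnenolone quantified by reverse-phase HPLC-MS/MS after 48 h chemical exposure of forskolin-prestimulated (10 uM, 48 h) H295R, 0.1% DMSO final. Fitting bidirectional relative to DMSO; no maximum-tolerated-concentration filtering applied.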

The nature of test [17]: CEETOX_H295R_OHPROG_noMTC: CeeTox H295R High-throughput Steroidogenesis Assay for OH-Progesterone (OHPROG), maximum tolerated concentration (MTC) filtered results only (AID 2283914; active = hit-call score of the fitted dose curve at least 0.9, where 1 is the maximum; inactive = score below 0.9). The note with it: actives raise or lower the signal. Summed up: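 After 48 h forskolin (10 uM) prestimulation, H295R adrenal cells received test chemical in 0.1% DMSO for 48 h. Medium 17alpha-hydroxyprogesterone was MTBE-extracted and measured by HPLC-MS/MS; gain or loss relative to DMSO, no MTT-based MTC filtering.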

Test [18] is described as follows: CEETOX_H295R_CORTISOL_noMTC: CeeTox H295R High-throughput Steroidogenesis Assay for Cortisol, maximum tolerated concentration (MTC) filtered results only (AID 2283916; active = hit-call score of the fitted dose curve at least 0.9, where 1 is the maximum; inactive = score below 0.9). The note with it: actives raise or lower the signal. Summed up:
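Cortisol secretion measured by LC-MS/MS after 48 h chemical treatment (final 0.1% DMSO) of forskolin-primed (10 uM, 48 h) H295R cells; gain or loss fitted relative to DMSO, without maximum-tolerated-concentration filtering.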

Test [19] deals with frog Thyroid hormone Receptor alpha (TRa), thra-a (gene 397942) (UniProt P15204). As to the kind of experiment: ATG_frTRa_XSP2: Attagene TRANS-FACTORIAL Multi-Species (XSP2) HepG2 Assay for frog Thyroid hormone Receptor alpha (TRa) (AID 2283839).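 As to AC50: AC50 reflects induction of frog TRa-driven reporter mRNA above DMSO baseline.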 Summed up: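 HepG2 cells transiently transfected with multiplexed GAL4-UAS reporter units expressing chimeric frog TRα-Gal4; reporter mRNA read 24 h after dosing by RT-PCR, FAM-labelled primer extension, HpaI digest and capillary electrophoresis. Gain of signal fitted versus DMSO.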
frog Thyroid hormone Receptor alpha (TRa), thra-a (gene 397942), sequence (P15204 whole entry, looked up, the tested form may be a part): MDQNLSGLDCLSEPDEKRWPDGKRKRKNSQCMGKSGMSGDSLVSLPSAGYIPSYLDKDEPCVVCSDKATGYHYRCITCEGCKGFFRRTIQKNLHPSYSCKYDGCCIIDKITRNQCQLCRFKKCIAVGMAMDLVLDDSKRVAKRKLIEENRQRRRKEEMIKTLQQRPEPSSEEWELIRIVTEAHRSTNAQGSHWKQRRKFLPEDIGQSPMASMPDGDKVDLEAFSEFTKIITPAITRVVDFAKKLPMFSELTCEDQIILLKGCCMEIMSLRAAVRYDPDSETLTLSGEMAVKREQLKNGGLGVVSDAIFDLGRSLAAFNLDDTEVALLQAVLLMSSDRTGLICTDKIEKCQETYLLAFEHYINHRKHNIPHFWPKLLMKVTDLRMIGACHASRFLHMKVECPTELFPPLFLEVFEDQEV

Test [20] concerns the target Estrogen receptor (Homo sapiens) (UniProt P03372). As to the kind of experiment: ATG_hERa_XSP2: Attagene TRANS-FACTORIAL Multi-Species (XSP2) HepG2 Assay for human Estrogen Receptor (ERa) (AID 2283827). The method, boiled down: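 Trans-activation of exogenous human ERa-Gal4 chimera read in HepG2 as reporter transcript after 24 h exposure; medium included 3 nM 6-alpha-fluorotestosterone and 1.5 nM norgestrel. Quantified by RT-PCR with capillary electrophoresis, positive-direction fitting against DMSO.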

Structures are written as SMILES. “And” between values parts separate entries of the source, which are not always exact repeats. Equal entries are not always repeated. Results filed as inconclusive are left out. Where a structure was tested more than once in an assay, its records may differ in their call. The source made the active and inactive calls. The calls were made as follows, unless noted: active = hit-call score of the fitted dose curve at least 0.9, where 1 is the maximum; inconclusive = response in the unintended direction; inactive = score below 0.9.

This note sets out measurements from PubChem BioAssay (EPA / NIEHS).

Broadly, the AC50 is the concentration at which the activity in the assay is half-maximal.

zebrafish Thyroid Hormone Receptor alpha (TRa), thraa (gene 30670), sequence (Q98867 whole entry, looked up, the tested form may be a part): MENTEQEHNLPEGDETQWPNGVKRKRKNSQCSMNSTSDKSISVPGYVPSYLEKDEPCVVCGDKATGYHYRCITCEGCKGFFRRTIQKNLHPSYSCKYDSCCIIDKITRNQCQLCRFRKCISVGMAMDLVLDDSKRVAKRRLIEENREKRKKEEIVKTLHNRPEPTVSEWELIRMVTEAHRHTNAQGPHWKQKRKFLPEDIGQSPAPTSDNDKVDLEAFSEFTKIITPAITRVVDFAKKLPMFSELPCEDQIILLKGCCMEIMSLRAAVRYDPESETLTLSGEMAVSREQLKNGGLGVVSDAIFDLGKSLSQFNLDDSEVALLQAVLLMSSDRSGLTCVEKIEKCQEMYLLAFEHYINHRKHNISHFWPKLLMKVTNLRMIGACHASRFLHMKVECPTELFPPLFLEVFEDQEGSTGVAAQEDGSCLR
human Thyroid hormone Receptor alpha (TRa), THRA (gene 7067), sequence (P10827 whole entry, looked up, the tested form may be a part): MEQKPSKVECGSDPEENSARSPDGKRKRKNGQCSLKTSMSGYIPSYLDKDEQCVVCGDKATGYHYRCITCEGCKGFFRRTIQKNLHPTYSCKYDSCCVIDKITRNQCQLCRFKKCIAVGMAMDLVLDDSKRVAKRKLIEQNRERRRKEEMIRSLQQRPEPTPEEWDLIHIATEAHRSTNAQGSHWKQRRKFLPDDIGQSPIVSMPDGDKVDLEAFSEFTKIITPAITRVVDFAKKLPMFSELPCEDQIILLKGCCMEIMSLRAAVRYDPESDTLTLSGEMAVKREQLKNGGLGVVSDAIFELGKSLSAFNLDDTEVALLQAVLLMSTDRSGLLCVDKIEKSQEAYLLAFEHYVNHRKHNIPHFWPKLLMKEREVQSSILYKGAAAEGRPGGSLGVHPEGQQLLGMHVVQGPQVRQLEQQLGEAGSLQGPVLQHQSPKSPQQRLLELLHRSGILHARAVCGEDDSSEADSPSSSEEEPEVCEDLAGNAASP
Peroxisome proliferator-activated receptor gamma (Homo sapiens), sequence (P37231 whole entry, looked up, the tested form may be a part): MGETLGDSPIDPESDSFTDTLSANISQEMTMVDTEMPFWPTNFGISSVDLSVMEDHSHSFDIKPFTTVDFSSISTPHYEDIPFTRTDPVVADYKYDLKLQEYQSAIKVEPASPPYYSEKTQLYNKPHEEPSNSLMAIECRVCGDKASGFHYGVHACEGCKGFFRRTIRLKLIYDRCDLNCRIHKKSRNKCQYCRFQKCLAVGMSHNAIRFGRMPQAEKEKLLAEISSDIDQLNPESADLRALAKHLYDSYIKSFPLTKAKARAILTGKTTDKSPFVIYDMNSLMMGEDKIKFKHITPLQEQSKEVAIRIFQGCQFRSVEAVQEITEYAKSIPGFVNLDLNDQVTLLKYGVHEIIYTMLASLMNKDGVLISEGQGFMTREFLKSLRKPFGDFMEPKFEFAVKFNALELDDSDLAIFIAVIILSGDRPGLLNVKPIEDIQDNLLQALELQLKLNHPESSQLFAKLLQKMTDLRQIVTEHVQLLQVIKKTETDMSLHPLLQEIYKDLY
Estrogen receptor (Homo sapiens), sequence (P03372 whole entry, looked up, the tested form may be a part): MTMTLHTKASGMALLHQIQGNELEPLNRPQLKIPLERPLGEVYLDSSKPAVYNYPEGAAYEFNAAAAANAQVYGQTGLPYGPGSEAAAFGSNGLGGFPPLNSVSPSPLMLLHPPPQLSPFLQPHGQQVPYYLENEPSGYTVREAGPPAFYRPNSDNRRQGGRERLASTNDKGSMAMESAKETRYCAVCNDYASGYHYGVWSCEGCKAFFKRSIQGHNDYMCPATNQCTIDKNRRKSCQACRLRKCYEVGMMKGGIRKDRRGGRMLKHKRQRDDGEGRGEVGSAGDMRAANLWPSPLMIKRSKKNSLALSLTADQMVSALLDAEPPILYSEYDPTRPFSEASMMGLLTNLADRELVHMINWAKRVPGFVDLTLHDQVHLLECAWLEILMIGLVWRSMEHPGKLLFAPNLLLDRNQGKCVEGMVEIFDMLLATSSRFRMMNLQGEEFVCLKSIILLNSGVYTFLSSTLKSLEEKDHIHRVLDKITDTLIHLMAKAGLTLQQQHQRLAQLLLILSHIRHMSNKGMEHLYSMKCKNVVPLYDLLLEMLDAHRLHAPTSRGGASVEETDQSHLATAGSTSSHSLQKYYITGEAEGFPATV

For `CC(C)(C)C(O)(CCc1ccc(Cl)cc1)Cn1cncn1` (stereo not given), the outcome in test [1], in [2], in test [3], in [5], in test [6] and in [7] was inactive. In addition, the outcome in test [8], in test [9], in test [10], in test [11], in test [12] and in test [13] was inactive. For the same compound, the AC50 in test [4] is 4.58 µM (active) and 5.55 µM (active).
In the case of `CCOC(=O)[C@]1(c2ccccc2)Oc2ccccc2[C@@H]1N`, the outcome in test [14] was inactive. Besides, in test [13], the AC50 was 1.38 µM (active).
Take `Cc1cc(N=Nc2ccccc2C)ccc1N`: the result in [14] and in test [13] was inactive.
For the compound `COP(=S)(OC)SCN1C(=O)c2ccccc2C1=O`, the result in [13] was inactive.
Turning to `CC(C)COC(=O)c1ccccc1C(=O)OCC(C)C`, the outcome in test [13], in test [15], in [16], in test [17] and in test [18] was inactive.
For `CC(C)(OOC(C)(C)c1ccccc1)c1ccccc1`, the outcome in test [14] and in test [13] was inactive.
In the case of `O=[N+]([O-])C(Br)(CO)CO`, the outcome in [13] was inactive.
As for `Oc1ccc2ccc3cccc4ccc1c2c34`, the compound was called inactive in test [1], in [5], in test [6], in test [7], in [8] and in [9]. In addition, the result in test [19], in test [14] and in test [13] was inactive. The AC50 is 23.4 µM (active) and 3.75 µM (active) in test [3]; 16.5 µM (active) and 11.1 µM (active) in [4]; 151 µM (active) in test [10]; 22.7 µM (active) in [19].
For `CCC[CH2][Sn]([Cl])([CH2]CCC)[CH2]CCC`, the outcome in test [20], in test [5], in test [6], in test [7], in test [8] and in [9] was inactive. The call in test [11] and in test [19] was inactive. The AC50 in [12] is 0.649 µM (active); in test [14] it was 8.22 µM (active); in test [13], 3.44 µM (active).
